Legend:
Experiment in all cases: log2 ratio of Biotin-Ahx-Ub-VS probe labelling (fragment/DMSO); higher = less target engagement (more negative = stronger competition), active = hit call of the paper (q ≤ 0.05, log2 ratio ≤ -1)
Conditions in all cases: compound concentration: 200 uM; treatment time: 3 h
USP34 = USP34 (UniProt Q70CQ2)
Outline: (§1)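 Triplicate samples of HEK293T lysate, 495 µg each, received fragment at 200 µM or vehicle for 3 h, followed by Biotin-Ahx-Ub-VS (0.5 µM final) for 1 h. After NeutrAvidin enrichment of labelled DUBs and LysC/trypsin digestion, peptides were run by diaPASEF LC-MS/MS. The values are average log2 fragment/vehicle ratios from global-median-normalised Spectronaut label-free quantities, tested by unpaired t-test on proteins having ≥2 unique peptides.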

USP36 = target: T1, USP36 (UniProt Q9P275)
T1 sequence (whole entry): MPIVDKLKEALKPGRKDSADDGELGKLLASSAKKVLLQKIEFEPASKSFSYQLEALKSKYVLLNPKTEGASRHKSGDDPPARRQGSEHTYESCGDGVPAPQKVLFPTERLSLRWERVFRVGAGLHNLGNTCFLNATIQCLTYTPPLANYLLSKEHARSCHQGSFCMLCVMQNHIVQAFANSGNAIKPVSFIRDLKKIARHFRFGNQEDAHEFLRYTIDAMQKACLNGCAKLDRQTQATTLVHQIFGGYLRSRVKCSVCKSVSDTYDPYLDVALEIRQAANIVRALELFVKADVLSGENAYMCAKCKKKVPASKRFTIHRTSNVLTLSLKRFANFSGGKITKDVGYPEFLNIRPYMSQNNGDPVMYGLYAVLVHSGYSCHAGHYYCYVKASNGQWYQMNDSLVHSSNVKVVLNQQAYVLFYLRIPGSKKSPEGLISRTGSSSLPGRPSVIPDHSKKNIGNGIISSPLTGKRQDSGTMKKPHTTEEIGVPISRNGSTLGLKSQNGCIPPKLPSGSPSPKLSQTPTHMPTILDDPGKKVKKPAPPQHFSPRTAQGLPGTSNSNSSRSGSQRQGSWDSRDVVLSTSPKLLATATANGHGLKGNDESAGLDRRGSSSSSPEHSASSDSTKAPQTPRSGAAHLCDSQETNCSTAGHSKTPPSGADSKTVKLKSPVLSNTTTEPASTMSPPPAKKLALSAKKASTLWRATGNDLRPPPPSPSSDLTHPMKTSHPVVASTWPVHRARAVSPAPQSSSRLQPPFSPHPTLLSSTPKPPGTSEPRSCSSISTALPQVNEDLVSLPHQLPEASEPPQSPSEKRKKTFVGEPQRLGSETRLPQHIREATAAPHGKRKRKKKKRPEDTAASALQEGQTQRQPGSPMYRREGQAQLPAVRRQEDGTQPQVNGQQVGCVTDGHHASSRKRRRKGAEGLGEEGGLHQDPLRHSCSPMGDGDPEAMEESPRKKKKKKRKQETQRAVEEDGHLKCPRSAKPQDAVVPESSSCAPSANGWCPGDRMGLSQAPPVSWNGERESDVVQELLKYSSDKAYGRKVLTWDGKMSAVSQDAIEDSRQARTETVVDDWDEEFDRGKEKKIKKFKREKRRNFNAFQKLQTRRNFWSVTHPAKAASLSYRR
Outline: as §1

USP38 = target: T2, USP38 (UniProt Q8NB14)
T2 sequence (whole entry): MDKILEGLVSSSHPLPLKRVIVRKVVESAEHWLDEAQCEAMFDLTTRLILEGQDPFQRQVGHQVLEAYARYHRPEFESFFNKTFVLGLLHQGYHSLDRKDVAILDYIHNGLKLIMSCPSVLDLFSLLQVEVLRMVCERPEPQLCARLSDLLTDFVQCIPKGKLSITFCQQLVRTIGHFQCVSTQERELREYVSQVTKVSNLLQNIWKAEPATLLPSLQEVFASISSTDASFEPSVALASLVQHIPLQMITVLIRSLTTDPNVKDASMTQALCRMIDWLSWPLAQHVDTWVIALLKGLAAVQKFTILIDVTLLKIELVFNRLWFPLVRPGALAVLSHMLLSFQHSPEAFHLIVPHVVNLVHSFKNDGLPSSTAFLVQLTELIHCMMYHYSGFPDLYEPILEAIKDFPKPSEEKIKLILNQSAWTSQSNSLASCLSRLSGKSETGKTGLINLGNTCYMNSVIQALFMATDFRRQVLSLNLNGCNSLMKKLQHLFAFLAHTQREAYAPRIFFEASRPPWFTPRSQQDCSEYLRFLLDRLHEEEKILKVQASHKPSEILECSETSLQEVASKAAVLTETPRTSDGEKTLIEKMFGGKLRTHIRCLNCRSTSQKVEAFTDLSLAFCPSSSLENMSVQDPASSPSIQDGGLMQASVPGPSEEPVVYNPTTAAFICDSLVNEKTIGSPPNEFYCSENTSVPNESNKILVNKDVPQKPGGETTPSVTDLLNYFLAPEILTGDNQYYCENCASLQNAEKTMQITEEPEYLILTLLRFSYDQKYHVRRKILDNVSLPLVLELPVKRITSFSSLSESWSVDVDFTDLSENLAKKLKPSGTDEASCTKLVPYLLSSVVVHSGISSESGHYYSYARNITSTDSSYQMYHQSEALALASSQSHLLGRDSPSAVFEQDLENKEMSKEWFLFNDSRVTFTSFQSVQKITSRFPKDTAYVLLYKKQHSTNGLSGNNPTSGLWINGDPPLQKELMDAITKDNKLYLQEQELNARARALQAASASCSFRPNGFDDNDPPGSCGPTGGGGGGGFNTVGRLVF
Outline: as §1

USP39 = target: T3, USP39 (UniProt Q53GS9)
T3 sequence (whole entry): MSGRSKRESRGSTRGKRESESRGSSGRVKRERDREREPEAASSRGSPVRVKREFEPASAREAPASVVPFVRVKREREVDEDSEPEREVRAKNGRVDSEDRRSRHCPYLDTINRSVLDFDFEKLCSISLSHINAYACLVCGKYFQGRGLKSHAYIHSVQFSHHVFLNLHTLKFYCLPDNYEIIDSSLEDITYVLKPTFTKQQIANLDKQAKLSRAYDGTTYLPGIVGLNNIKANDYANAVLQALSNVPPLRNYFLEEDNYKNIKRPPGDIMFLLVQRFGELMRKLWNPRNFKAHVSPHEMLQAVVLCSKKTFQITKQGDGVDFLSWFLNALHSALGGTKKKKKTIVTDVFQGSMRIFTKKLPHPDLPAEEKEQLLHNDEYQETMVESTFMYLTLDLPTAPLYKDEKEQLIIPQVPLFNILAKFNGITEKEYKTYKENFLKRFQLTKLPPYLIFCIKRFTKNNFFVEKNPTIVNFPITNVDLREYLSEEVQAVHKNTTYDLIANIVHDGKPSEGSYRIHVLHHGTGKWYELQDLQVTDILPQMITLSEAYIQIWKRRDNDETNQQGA
Outline: as §1

USP4 = target: T4, USP4 (UniProt Q13107)
T4 sequence (whole entry): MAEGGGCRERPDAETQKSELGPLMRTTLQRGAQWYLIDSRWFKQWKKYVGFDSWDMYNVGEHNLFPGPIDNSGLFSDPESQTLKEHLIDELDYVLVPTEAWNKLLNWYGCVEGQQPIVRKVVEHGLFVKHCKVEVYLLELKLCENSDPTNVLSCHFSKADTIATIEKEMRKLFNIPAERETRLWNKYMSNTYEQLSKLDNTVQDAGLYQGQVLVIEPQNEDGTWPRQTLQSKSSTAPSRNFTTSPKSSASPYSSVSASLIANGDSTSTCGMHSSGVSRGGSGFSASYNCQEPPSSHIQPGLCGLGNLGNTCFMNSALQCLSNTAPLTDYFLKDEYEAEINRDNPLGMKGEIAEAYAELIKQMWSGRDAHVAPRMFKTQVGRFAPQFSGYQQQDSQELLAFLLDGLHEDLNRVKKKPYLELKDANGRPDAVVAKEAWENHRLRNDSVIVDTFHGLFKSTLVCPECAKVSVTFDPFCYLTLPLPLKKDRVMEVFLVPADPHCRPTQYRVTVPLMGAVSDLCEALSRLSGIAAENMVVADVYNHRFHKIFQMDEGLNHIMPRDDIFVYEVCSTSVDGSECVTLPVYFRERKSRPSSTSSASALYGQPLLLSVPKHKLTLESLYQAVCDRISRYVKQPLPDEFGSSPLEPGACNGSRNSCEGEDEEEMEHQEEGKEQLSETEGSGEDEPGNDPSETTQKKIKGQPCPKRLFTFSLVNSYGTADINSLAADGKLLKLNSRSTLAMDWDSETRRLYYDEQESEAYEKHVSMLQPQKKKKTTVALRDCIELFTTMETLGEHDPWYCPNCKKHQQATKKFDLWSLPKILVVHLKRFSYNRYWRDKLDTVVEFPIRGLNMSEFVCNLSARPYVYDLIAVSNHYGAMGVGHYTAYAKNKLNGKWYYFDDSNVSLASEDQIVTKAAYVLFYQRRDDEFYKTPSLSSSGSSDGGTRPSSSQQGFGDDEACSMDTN
Outline: as §1

Measured: log2 ratio of Biotin-Ahx-Ub-VS probe labelling

USP34, sequence (Q70CQ2 whole entry, the tested form may be a part): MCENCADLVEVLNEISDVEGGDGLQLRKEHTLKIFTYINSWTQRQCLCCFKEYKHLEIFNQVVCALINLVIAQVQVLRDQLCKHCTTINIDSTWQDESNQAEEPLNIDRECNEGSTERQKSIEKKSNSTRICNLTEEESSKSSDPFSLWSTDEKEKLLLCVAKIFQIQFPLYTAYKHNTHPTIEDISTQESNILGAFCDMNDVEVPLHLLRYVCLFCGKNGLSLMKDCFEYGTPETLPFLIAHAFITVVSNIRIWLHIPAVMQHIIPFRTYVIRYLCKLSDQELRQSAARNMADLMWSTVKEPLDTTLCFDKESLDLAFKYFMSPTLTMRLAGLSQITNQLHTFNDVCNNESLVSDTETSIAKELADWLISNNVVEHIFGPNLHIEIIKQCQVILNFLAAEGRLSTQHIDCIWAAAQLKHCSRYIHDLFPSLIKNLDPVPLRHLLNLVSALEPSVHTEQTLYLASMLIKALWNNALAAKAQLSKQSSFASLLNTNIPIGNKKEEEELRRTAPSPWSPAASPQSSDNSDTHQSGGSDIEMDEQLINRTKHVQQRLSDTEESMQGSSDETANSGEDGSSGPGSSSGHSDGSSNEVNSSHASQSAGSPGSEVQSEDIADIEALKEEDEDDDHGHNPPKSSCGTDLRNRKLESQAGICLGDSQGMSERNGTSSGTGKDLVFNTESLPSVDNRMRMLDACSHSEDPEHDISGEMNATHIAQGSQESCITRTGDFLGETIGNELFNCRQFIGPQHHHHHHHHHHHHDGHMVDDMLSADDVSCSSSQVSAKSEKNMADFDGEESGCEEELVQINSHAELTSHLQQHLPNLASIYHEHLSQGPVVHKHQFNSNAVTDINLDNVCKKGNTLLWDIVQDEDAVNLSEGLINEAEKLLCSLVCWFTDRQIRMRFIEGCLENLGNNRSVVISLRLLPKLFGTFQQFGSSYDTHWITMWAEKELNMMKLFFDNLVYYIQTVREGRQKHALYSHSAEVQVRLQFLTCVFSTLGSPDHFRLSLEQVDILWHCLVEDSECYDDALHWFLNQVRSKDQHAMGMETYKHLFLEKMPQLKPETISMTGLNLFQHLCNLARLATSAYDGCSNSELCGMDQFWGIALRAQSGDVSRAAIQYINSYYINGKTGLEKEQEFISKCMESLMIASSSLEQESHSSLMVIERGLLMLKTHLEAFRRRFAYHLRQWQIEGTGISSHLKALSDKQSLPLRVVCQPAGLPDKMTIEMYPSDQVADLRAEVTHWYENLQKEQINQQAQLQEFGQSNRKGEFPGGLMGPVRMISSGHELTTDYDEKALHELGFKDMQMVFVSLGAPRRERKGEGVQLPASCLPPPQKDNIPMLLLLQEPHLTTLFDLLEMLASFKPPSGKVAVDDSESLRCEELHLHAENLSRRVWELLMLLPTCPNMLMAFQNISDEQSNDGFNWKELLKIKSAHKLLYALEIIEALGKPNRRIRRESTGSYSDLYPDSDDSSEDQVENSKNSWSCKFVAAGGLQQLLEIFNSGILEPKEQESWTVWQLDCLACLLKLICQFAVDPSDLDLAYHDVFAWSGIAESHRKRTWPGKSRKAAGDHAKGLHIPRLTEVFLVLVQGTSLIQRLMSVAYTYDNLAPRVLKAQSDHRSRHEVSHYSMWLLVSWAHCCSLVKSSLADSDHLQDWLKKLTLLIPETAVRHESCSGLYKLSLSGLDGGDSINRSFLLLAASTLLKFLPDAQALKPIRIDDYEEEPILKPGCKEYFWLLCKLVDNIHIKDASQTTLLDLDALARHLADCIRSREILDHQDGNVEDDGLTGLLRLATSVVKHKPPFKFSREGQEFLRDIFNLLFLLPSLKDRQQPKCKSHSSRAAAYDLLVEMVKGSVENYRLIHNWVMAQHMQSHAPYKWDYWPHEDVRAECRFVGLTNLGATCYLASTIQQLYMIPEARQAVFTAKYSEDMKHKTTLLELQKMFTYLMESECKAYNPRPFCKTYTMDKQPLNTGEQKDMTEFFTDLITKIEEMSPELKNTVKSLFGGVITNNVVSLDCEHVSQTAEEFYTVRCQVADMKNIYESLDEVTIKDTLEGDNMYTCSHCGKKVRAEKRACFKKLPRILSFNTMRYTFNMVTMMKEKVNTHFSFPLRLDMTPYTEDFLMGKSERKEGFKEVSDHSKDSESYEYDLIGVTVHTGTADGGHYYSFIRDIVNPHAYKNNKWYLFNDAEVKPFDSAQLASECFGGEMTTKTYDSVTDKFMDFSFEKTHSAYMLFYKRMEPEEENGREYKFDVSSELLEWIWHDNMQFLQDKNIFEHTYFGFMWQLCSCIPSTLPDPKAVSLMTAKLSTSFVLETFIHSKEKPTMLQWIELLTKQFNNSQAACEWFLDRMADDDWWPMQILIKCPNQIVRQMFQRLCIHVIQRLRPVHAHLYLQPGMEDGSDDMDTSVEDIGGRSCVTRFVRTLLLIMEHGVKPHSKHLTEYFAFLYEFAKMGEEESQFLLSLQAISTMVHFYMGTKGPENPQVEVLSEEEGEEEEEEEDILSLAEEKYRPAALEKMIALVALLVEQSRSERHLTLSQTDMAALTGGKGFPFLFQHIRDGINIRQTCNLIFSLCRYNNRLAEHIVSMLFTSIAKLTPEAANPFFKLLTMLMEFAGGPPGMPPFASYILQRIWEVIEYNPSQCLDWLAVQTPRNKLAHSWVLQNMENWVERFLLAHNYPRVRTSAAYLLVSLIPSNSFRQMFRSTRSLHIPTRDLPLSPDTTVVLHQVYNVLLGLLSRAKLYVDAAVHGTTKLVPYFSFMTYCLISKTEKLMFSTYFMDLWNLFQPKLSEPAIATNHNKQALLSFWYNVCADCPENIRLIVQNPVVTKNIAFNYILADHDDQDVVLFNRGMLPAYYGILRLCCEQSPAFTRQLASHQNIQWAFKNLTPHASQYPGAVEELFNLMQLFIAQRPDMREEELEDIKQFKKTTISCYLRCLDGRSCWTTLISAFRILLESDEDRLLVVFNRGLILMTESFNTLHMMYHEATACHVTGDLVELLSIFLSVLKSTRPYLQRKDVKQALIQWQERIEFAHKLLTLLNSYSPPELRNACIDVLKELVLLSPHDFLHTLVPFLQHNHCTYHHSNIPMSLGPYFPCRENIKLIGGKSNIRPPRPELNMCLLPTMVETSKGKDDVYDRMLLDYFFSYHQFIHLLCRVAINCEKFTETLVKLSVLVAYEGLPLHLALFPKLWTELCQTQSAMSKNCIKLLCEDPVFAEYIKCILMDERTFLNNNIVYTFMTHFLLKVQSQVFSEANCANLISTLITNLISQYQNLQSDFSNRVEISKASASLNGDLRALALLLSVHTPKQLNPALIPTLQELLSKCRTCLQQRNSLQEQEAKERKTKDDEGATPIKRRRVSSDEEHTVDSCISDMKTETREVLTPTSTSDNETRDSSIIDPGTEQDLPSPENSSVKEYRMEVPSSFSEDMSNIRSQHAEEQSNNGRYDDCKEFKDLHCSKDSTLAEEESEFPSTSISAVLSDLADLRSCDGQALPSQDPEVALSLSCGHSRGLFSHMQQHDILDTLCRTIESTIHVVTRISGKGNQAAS

CN(Cc1nc2ccccc2[nH]1)C(=O)CCl.Cl
inactive: USP34 -0.266 | USP36 0.0504 | USP38 0.056 | USP39 0.391 | USP4 -0.0216

Reference: the supplement of paper PMC11732987, “Enantioselective OTUD7B fragment discovery through chemoproteomics screening and high-throughput optimisation” (Communications Chemistry, 2025)
